Compound activity as filed in PubChem BioAssay.
An excerpt weighted towards active compounds, which were near 11% of everything screened.
Pf growth 96h: Primary qHTS for delayed death inhibitors of the malarial parasite plastid, 96 hour incubation | P. falciparum luciferase reporter growth, 96 h | actives 6.9% (n = 320,000) | Potency, µM (top dose mostly 28.7 µM), hits mostly inhibitors
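Delayed-death screen, second-generation endpoint: infected erythrocytes, 2% hematocrit, 0.05% parasitemia final; 96 hours at 37 C, 5% CO2; luciferase detection reagent; luminescence decrease equals reduced growth.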
AMA1 RON2 block: qHTS for Inhibitors of AMA1-RON; Towards Development of Antimalarial Drug Lead: Primary Screen | AlphaScreen AMA1-biotinylated RON2 peptide binding | Plasmodium falciparum AMA1 (3D7) - RON2 peptide interaction | Potency, µM (top dose mostly 58.2 µM), actives largely listed as inhibitors | actives 0.2% (n = 360,000); also: nearly all actives have a fitted effect of over 45% in size
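AMA1 (3D7) with his tag at 25 nM final met compounds first, then biotinylated RON2 peptide at 25 nM; detection used donor plus acceptor beads, 10 µg/mL apiece, read by AlphaScreen after 30 min at room temperature.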
HCV inhibitor: qHTS Assay for Inhibitors of Hepatitis C Virus (HCV); Huh7.5.1 HCVcc-Cre infection, luciferase reporter, 44 h; Potency, µM (top dose mostly 41.8 µM), hits mostly inhibitors; actives 3.4% (n = 340,000)
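Whole-lifecycle infectious HCVcc-Cre system; cells 1,000/well, compound then virus (~0.5 moi) added 4 h after plating, 44 h culture. Luciferase read 15 sec following 15 min substrate incubation, room temp.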
Pf growth 48h: Primary qHTS for delayed death inhibitors of the malarial parasite plastid, 48 hour incubation; P. falciparum luciferase growth in erythrocytes, 48 h; Potency, µM (top dose mostly 28.7 µM), hits mostly inhibitors; actives 5.9% (n = 310,000)
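Cell-based growth assay: transgenic P. falciparum expressing firefly luciferase, cultured in red cells within RPMI 1640 containing 0.5% w/v Albumax, 24 mM bicarbonate and gentamycin. A drop in luciferase activity indicates inhibition.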
Large screens that a line does not name were inactive. Calls follow the shape of the dose curve; as a rule, active = well fitted curve in the direction sought with a large enough effect; inconclusive = small, poorly fitted or top-dose-only effect, or another doubt; inactive = no such curve, though single readings can be large; an effect the other way counts as inactive or inconclusive.

Cc1cc2[nH]c3ccccc3c2c(C)n1	Pf growth 96h 2.1µM, HCV inhibitor inconclusive, Pf growth 48h 6.6µM
Cc1ccc(Nc2nc(N)nc(CN3CCN(c4ccccc4)CC3)n2)cc1Cl	Pf growth 96h inconclusive, HCV inhibitor inconclusive, Pf growth 48h inconclusive
O=C(C[n+]1cccc(CNC(=O)c2ccc(OC(F)F)cc2)c1)Nc1cccc(C(F)(F)F)c1	Pf growth 96h inconclusive, Pf growth 48h 5.2µM
CC(C)(C)c1ccccc1OCCCCCNCCO	HCV inhibitor 7.94µM, Pf growth 48h 4.15µM
COc1ccc(OC)c(NC(=O)C2CCC(CNc3c(N4CCOCC4)c(=O)c3=O)CC2)c1 (centres undefined)	none
O=C(CN1CCN(S(=O)(=O)c2cc(C(F)(F)F)ccc2Cl)CC1)N1CCc2ccccc2C1	Pf growth 96h inconclusive, HCV inhibitor 11.2µM, Pf growth 48h 13.1µM
N#Cc1nc(-c2ccc(Cl)cc2)oc1NCC1CCCO1 (centres undefined)	none
Cc1cc(C(=O)Cn2ncc(Cl)c(Cl)c2=O)c(C)n1CC(F)(F)F	Pf growth 96h inconclusive, HCV inhibitor inconclusive
COc1cccc(-c2csc(N3CCN(CC(=O)NNC(=O)c4ccc(Cl)cc4)CC3)n2)c1	Pf growth 96h inconclusive
COc1ccccc1-n1c(SCC(=O)Nc2nnc(C)s2)nc2c(c1=O)SCC2	Pf growth 96h 12µM
COc1ccc(C(=O)Nc2ccc(N3CCCC3)cc2)cc1	Pf growth 96h 4.1µM (no result: Pf growth 48h)
NC(=O)CSc1nnc(CSc2ncccn2)n1-c1ccccc1	Pf growth 96h 13µM
Cc1ccn2c(CNCCCn3cccn3)c(C(=O)N3CCCCCC3)nc2c1	none
CN1C(=O)C2(N=c3ccccc3=N2)c2ccccc21	HCV inhibitor 11.2µM
COc1ccc(OC)c(C2=NOC(C(=O)Nc3cccc(C(C)=O)c3)C2)c1 (centres undefined)	Pf growth 96h 9.3µM
COc1ccc(CCNC(=O)C(=O)NCC2CCCO2)cc1 (centres undefined)	Pf growth 96h 4.15µM
C/C(=N\NC(=S)NC1CCCCC1)c1cccc(C(F)(F)F)c1	Pf growth 96h inconclusive, Pf growth 48h 3.7µM
CC(C)CC1NC(=O)c2cc3ccccc3cc2-n2c1nc1ccc(F)cc1c2=O (centres undefined)	none (no result: Pf growth 96h, HCV inhibitor, Pf growth 48h)
COc1cc(CCCN2C(N)=NC[C@@H]2c2ccccc2)cc(OC)c1OC	Pf growth 96h inconclusive, Pf growth 48h 11.7µM
COc1ccc(NC(=O)CC2C(=O)N(Cc3ccccc3)C(=S)N2CCN2CCOCC2)cc1 (centres undefined)	Pf growth 96h inconclusive, Pf growth 48h inconclusive
Cc1cc(/C=C2/C(=N)N3C(=NC2=O)SN=C3S(C)(=O)=O)c(C)n1-c1ccc(F)cc1	Pf growth 48h inconclusive
O=c1[nH]c(C2CCN(S(=O)(=O)c3ccc4c(c3)OCCO4)CC2)nc2c1nnn2Cc1c(F)cccc1Cl	none
CC(C)CNC(=S)N1CCN(c2nc(-c3ccc(Cl)cc3)cs2)CC1	Pf growth 96h 10.4µM, HCV inhibitor 11.2µM
N=c1c2c(ncn1Cc1ccco1)Oc1c(ccc3ccccc13)C2c1ccccc1 (centres undefined)	Pf growth 96h inconclusive, HCV inhibitor inconclusive, Pf growth 48h 14.7µM
Cc1ccc(OCCNC(=O)C(=O)NCc2ccco2)cc1	none
CCNC(=O)COC(=O)/C=C/c1cccc(F)c1	none
CCOC(=O)c1ccc(NC(=O)CCc2nc(-c3ccc(Cl)cc3)no2)cc1	Pf growth 96h inconclusive, HCV inhibitor inconclusive, Pf growth 48h inconclusive
Cc1ccc(-c2cc(C(=O)N/N=C/c3ccco3)[nH]n2)cc1	Pf growth 48h 11.7µM
COC(=O)c1sccc1NC(=S)N1CCN(C)CC1	Pf growth 96h inconclusive, HCV inhibitor inconclusive, Pf growth 48h inconclusive
COc1ccc(Nc2nc(N3CCN(S(C)(=O)=O)CC3)nc3ccccc23)c(OC)c1	Pf growth 48h inconclusive
COC(=O)c1ccccc1NC(=O)CSc1nncn1C	Pf growth 48h 12µM
CNC(=S)N(CCc1c(C)[nH]c2ccc(C)cc12)Cc1ccc(OC)c(OC)c1	Pf growth 96h 10.4µM, HCV inhibitor inconclusive, Pf growth 48h inconclusive
Cc1[nH]nc(N=CC2=C(O)CC(C)(C)CC2=O)c1-c1ccccc1	HCV inhibitor inconclusive
Cc1nn(C)c(Oc2ccccc2)c1CCNS(=O)(=O)c1ccc(Cl)cc1	Pf growth 96h inconclusive, HCV inhibitor 10µM, Pf growth 48h inconclusive
O=c1c(Cc2ccc(Cl)cc2)c(O)ccn1Cc1cccs1	none
CCn1c(=O)cc(SCC(=O)N2CCN(c3ccccc3F)CC2)c2ccccc21	HCV inhibitor 14µM, Pf growth 48h inconclusive
Cc1cccc(CSC(Nc2ccc(F)cc2)=C(C#N)C#N)c1	Pf growth 96h inconclusive, HCV inhibitor 11.2µM, Pf growth 48h inconclusive
CCN(CCCNC(=O)Cn1cc2c(n1)CCCC2)c1cccc(C)c1	Pf growth 96h 13.1µM
CCOc1ccc(NC(=O)N2CCN(Cc3ccc4c(c3)OCO4)CC2)cc1	none
COc1cccc(-c2csc(N3CCN(C(=S)Nc4ccccc4Cl)CC3)n2)c1	Pf growth 96h inconclusive, HCV inhibitor inconclusive, Pf growth 48h 13.1µM
COc1ccc(N2CCN(c3nc4c(c(=O)n(C)c(=O)n4C)n3Cc3ccccc3)CC2)cc1	HCV inhibitor 11µM, Pf growth 48h inconclusive (no result: Pf growth 96h)
O=C(NC1CCCC1)C1CCN(C(=O)c2cccc(Cl)c2)CC1	none
COc1cc2nc(N3CCN(C(=O)OCc4ccccc4)[C@H](C(=O)NC(C)(C)C)C3)nc(N)c2cc1OC	Pf growth 96h 5.2µM, HCV inhibitor inconclusive, Pf growth 48h 2.9µM
Cc1ccc(C)c(NC(=O)CN(C)C(=O)c2ccccc2Cc2ccccc2)c1	Pf growth 96h inconclusive, Pf growth 48h inconclusive
CC(NC(=O)Cn1ncc(Cl)c(Cl)c1=O)C12CC3CC(CC(C3)C1)C2 (centres undefined)	HCV inhibitor 10µM
Cc1oc(-c2ccc(Cl)cc2)nc1CS(=O)CC(=O)NCCCN(C)C1CCCCC1 (centres undefined)	HCV inhibitor 10µM, Pf growth 48h inconclusive
CC(C)[C@@H](CO)NS(=O)(=O)c1ccc(Br)cc1F	none (no result: Pf growth 96h, Pf growth 48h)
Cn1c(-c2sc3ccccc3c2Cl)n[nH]c1=S	none (no result: Pf growth 48h)
O=C(C1CCC1)N1CCC(c2nc3c(nnn3Cc3c(F)cccc3Cl)c(=O)[nH]2)CC1	Pf growth 48h 13µM
O=C1C(c2ccc(F)cc2)N(Cc2ccc3c(c2)OCO3)C(=O)CN1C1CCCCC1 (centres undefined)	Pf growth 48h inconclusive
COc1ccc(C(=O)NCCC2=CCCCC2)cc1OC1CCN(C(C)C)CC1	Pf growth 48h inconclusive
O=C(NC(NC(=S)Nc1ccccc1)C(Cl)(Cl)Cl)c1cccc(Cl)c1 (centres undefined)	Pf growth 96h 13µM, HCV inhibitor 11µM, Pf growth 48h inconclusive
COc1ccc(C)cc1Nc1n[n+](C)c(-c2c3ccccc3cc3ccccc23)s1	Pf growth 96h inconclusive, Pf growth 48h inconclusive
COc1ccc(NC(=O)COC(=O)c2c(-c3ccccc3)noc2C)cc1	Pf growth 96h 10µM, HCV inhibitor inconclusive, Pf growth 48h inconclusive
Cc1noc(C)c1COc1ccccc1C(=O)NNC(=O)C(C)Oc1ccccc1F (centres undefined)	HCV inhibitor inconclusive
CCOc1ccc(S(=O)(=O)N2CCCCC2)cc1NC(=O)Cc1ccsc1	Pf growth 96h 12µM, HCV inhibitor inconclusive, Pf growth 48h 10µM
COc1ccc(NC2CCCN(C(=O)C3(C)CCCCC3)C2)cc1OC (centres undefined)	none
